{"source": "PubChem BioAssay (NCATS)", "note": "Inconclusive results are not listed. Calls of active or inactive are those of the source. Calls come from the whole dose curve; as a rule, active = well fitted inhibition curve with a large enough effect; inconclusive = small, poorly fitted or top-dose-only effect; inactive = no such curve, though single readings can be large or run the other way. Potency is the fitted concentration of half-maximal effect.", "data": [{"target": "Aldehyde dehydrogenase 1A1 (Homo sapiens) (UniProt P00352)", "assay": "qHTS for Inhibitors of the Aldehyde Dehydrogenase Family (ALDH1A1) Confirmatory screens (AID 2061316); note: nearly all actives have a fitted effect of over 65% in size", "conditions": "ALDH inhibition qHTS; series mostly up to 47.3 µM", "values": [{"compound": "O=S(=O)(c1ccccc1)N1CCN(c2nc(-c3ccc(Br)cc3)cs2)CC1", "Potency": "10.1 µM (active)"}, {"compound": "Cc1cc(-c2nnc3n2CCCC3)c(C)n1-c1ccccc1", "Potency": "11.3 µM (active)"}, {"compound": "Cc1ccnc(CC(=S)N2CCN(c3cccc(C(F)(F)F)c3)CC2)c1", "Potency": "10.1 µM (active)"}, {"compound": "Cc1cc(-c2nnc3n2CCCCC3)c(C)n1-c1ccc(Cl)c(Cl)c1", "Potency": "14.2 µM (active)"}, {"compound": "FC(F)(F)c1ccc(-c2ccc(CNc3nc(-c4ccccc4C(F)(F)F)nc4ccccc34)cc2)cn1", "Potency": "7.98 µM (active)"}, {"compound": "O=C([C@H](Cc1ccc(O[S+](=O)([O-])c2cccnc2)cc1)N[S+](=O)([O-])c1ccccn1)N1CCN(c2ccccc2)CC1", "Potency": "5.04 µM (active)"}, {"compound": "COc1ccc(C2=Nn3c(nnc3-c3ccc(OC)cc3)SC2)cc1", "Potency": "inactive"}, {"compound": "COc1ccc(C2=Nn3c(nnc3-c3cccc(OC)c3OC)SC2)c(OC)c1", "Potency": "inactive"}, {"compound": "COc1ccc(C2=Nn3c(nnc3-c3cc(OC)ccc3OC)SC2)cc1", "Potency": "14.2 µM (active)"}, {"compound": "O=[S+]([O-])(Nc1ccc(-c2nc3ccccc3[nH]2)cc1)c1ccc2c(c1)OCO2", "Potency": "inactive"}, {"compound": "O=C(Nc1cncc(Cc2ccccc2)c1)c1ccc(-c2cccc([N+](=O)[O-])c2)o1", "Potency": "3.18 µM (active)"}, {"compound": "O=C(NCCCCc1ccccc1)C1CCN(c2nc(-c3ccc(Br)cc3)cs2)CC1", "Potency": "8.96 µM (active)"}, {"compound": "O=C(CN1C(=O)N/C(=C\\c2cn(-c3cccc(C(=O)O)c3)cn2)C1=O)Nc1ccccc1Cl", "Potency": "inactive"}, {"compound": "Cc1cc(C)nc(NC(=S)N2CC3CN(c4ncc(C(F)(F)F)cc4Cl)CC3C2)c1", "note": "(configuration not stated)", "Potency": "12.7 µM (active)"}, {"compound": "FC(F)Oc1ccc(C2=Nn3c(nnc3-c3ccccc3C(F)(F)F)SC2)cc1OCC1CC1", "Potency": "inactive"}, {"compound": "O=C(Nc1nc(-c2ccccc2)cs1)c1ccncc1NS(=O)(=O)c1ccc2ccccc2c1", "Potency": "8.96 µM (active)"}, {"compound": "CN1CCN(c2ccc(Nc3nn4c(=O)c5ccccc5nc4s3)cc2)CC1", "Potency": "12.7 µM (active)"}]}]}
